Data taken from PubChem BioAssay (NCATS).
Records with an inconclusive call do not appear. Unmarked numbers belong to inactive results. Activity calls are given as the source filed them. Calls follow the shape of the dose curve; as a rule, active = well fitted inhibition curve with a large enough effect; inconclusive = small, poorly fitted or top-dose-only effect; inactive = no such curve, though single readings can be large or run the other way.

Target: N-terminal Xaa-Pro-Lys N-methyltransferase 1 (Homo sapiens) (UniProt Q9BV86)
Assay: qHTS Assay for Inhibitors of N-terminal methyltransferase 1 (NTMT1): LOPAC validation of the NTMT1 SAHH-coupled ThioGlo3 Assay (AID 1347143);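 also: SAH from peptide methylation measured as thiol fluorescence via SAHH coupling and ThioGlo3; nearly all actives have a fitted effect of over 70% in size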
Conditions: recombinant NTMT1, SAHH-coupled ThioGlo3 fluorescence; series mostly up to 114 µM; activity change, negative = inhibition: at the top concentration
Text: Assay Submitter (PI): Rong Huang Ph.D, Purdue University, West Lafayette, IN 47907 The N-terminal methytransferase 1 is the first methyltransferase that methylates protein alpha-N-amines and plays an important role in regulating cell mitosis, chromatin interactions and DNA repair. It is observed to be over-expressed in various cancer patient tissues like malignant melanoma and colorectal cancer tissues. Knockdown of NTMT1 in cancer cells causes cell mitotic defects and enhances sensitivity to DNA damaging chemotherapeutics. […] These critical cellular processes in which NTMT1 is implicated, coupled with emerging links to cellular dysfunction, strengthen the inference that NTMT1 is a compelling novel anticancer target. Progress have been made in understanding the molecular properties of NTMT1 and the biological consequences of protein alpha-N-terminal methylation, but there are no specific small molecule probes available for NTMT1 to fully characterize its MTase activity. To address this unmet need, a panel of assay is created and established to enable quantitative high-throughput screening (qHTS) for novel, potent, and selective small molecule NTMT1 inhibitors. Two orthogonal qHTS that use different reagents (ThioGlo vs. MTaseGlo) are developed for primary robotic screening against the NCATS chemical library of more than 400,000 small molecules. Identified inhibitors are reacquired, validated, and further characterized. […] A pilot screen against the LOPAC library of 1280 compounds is carried out to assess performance of the optimized qHTS in 1536-well plate format. Early Translation Branch (ETB) National Center for Advancing Translational Sciences (NCATS) National Institute of Health (NIH)
Materials: NTMT1 enzyme, substrate SPKRIA, control peptide RCC1-6 is provided by the Huang laboratory. ThioGlo3 Assay: In brief, 125nM NTMT1 enzyme was dispensed into a 1536-well assay plate with Aurora Discovery BioRAPTR Flying Reagent Dispenser (FRD, Beckton-Dickenson). Compounds (at various concentration) or 1uM RCC1-6 (SPKRIA) control were transferred to the assay plate using the Kalypsys 1536-pintool apparatus. After 1 min of room temperature incubation, 1uL of substrate (100uM SAM, 10uM SAHH, 15uM ThioGlo3) was added to the wells bringing the final assay volume to 4uL. Initial (background) fluorescence readout (EX: 340nm, EM: 450nm) was then detected using the PerkinElmer ViewLux microplate imager and a final fluorescence readout was taken after 30 min of room temperature incubation. The data was normalized to the background fluorescence.
% is scaled to controls: 0 for no effect and ±100 for the full control effect; potency is read from the fitted curve at half-maximal effect.

N-terminal Xaa-Pro-Lys N-methyltransferase 1 (Homo sapiens), sequence (Q9BV86 whole entry, looked up): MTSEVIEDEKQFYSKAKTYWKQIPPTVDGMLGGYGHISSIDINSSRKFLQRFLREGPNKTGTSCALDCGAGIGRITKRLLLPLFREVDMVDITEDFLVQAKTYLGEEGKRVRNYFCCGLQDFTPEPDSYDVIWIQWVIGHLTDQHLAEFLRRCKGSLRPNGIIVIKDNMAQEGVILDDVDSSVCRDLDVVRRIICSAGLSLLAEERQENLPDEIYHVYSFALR

| Compound | activity change, negative = inhibition [%] | Potency |
| --- | --- | --- |
| CNCCC=C1c2ccccc2CCc2ccccc21 | -28.3 | – |
| O=C1CCC(c2ccc(-n3ccnc3)cc2)=NN1 | -26.2 | – |
| N[C@H](CO)C(=O)O | -11.7 | – |
| C[N+]1(CCCCC[N+]2(C)CCCC2)CCCC1 | -9.75 | – |
| CN1C2CCC1CC(OC(=O)c1c[nH]c3ccccc13)C2 (stereo unspecified) | -19.7 | – |
| C1CCc2nnnn2CC1 | -9.01 | – |
| CC1(C)CCC(NC(=O)[C@@H](N)CCC(=O)O)CC1 | -13.9 | – |
| CC(C)C[C@H]1C(=O)N2CCC[C@H]2[C@]2(O)O[C@](NC(=O)[C@@H]3C=C4c5cccc6[nH]c(Br)c(c56)C[C@H]4N(C)C3)(C(C)C)C(=O)N12 | – | 56.2 µM (active) |
| CC(C)COC(=O)OCN1C(=O)CN(CCN2CC(=O)N(COC(=O)OCC(C)C)C(=O)C2)CC1=O | -15.1 | – |
| N[C@@H](Cc1cnc[nH]1)C(=O)O | -11.3 | – |
| CC[C@H](C)C(=O)O[C@H]1CCC=C2C=C[C@H](C)[C@H](CC[C@@H]3C[C@@H](O)CC(=O)O3)[C@H]21 | -3.77 | – |
| COc1cc(NS(C)(=O)=O)ccc1Nc1c2ccccc2nc2ccccc12 | – | 50.1 µM (active) |
| CNCCC(Oc1ccccc1C)c1ccccc1 (stereo unspecified) | -15.6 | – |
| Nc1cc(Cl)c(NC2=NCCN2)c(Cl)c1 | -9.77 | – |
| O=C(O)c1cc2cc(Cc3cccnc3)ccc2o1 | -12 | – |
| CCCC1O[C@@H]2C[C@H]3[C@@H]4CCC5=CC(=O)C=C[C@]5(C)[C@H]4[C@@H](O)C[C@]3(C)[C@]2(C(=O)CO)O1 (stereo partly specified) | -1.54 | – |
| Oc1ccc(O)cc1 | – | 31.6 µM (active) |
| CCCn1c(=O)[nH]c(=O)c2[nH]cnc21 | -10.2 | – |
| CC(CCc1ccccc1)NCC(O)c1ccc(O)c(C(N)=O)c1 (stereo unspecified) | – | 56.2 µM (active) |
| CC(=O)O[C@H]1C[C@@H]2CC[C@@H]3[C@H](CC[C@@]4(C)[C@H]3C[C@H]([N+]3(C)CCCCC3)[C@@H]4OC(C)=O)[C@@]2(C)C[C@@H]1[N+]1(C)CCCCC1 | -19.1 | – |
| C[C@@H]1C(=O)NC2=Nc3cccc(Cl)c3CN21 | -10.2 | – |
